A number with no mark means an inactive call. No rule for the calls is given here.
B1: design_601_c3fd07b4-2f34-4ad8-bd4e-2749faf628eb_1838_dldesign_0_cycle1_af2pred (protein)
chain: SMAEEILKEFLELAKVMAEDPEKGAKLFAEKVKELDPSIYPFAEAAAKKAAEEGAPLEELERAARAFANVVTT
B2: design_601_c3fd07b4-2f34-4ad8-bd4e-2749faf628eb_1953_dldesign_0_cycle1_af2pred (protein)
chain: AVAAKAQAALDRTAALREKHPEAKEYLDKAEEEAKKALADPANAAEYLKKAANYLQEAYQEASEYEFKKK
B3: design_601_c3fd07b4-2f34-4ad8-bd4e-2749faf628eb_2458_dldesign_0_cycle1_af2pred (protein)
chain: MEKAKEEALKLIKELLEATKLPKGKASQIALELAAEADWLAKKSSPEAAELFNALAEAARAVVKDKEKGKELAKKVKEKVEK
B4: design_601_c3fd07b4-2f34-4ad8-bd4e-2749faf628eb_2283_dldesign_0_cycle1_af2pred (protein)
chain: AAAEDEAKRALAKKKAEEAKKLAKEAVEGNAEKAEKAAKELEKILKELRALGKAASPAAKAALTAAAHTAAEAYAEAYSAAVVKKEKE
B5: design_602_0a1f3d3d-7d26-454b-9b34-ebe8ef9bc7d4_244_dldesign_0_cycle1_af2pred (protein)
chain: AAAEAAKAKVKAIAAKSYAKNPEAGQYITLALAFAKRGDLEEALASLDEAEKEDPTNYPEARAAVLAYYAALKA
B6: design_601_c3fd07b4-2f34-4ad8-bd4e-2749faf628eb_2023_dldesign_0_cycle1_af2pred (protein)
chain: MREEIIKAIKEAVKELKKLGKLAKEAKKKNPEIGKEAEKDAKKLQKELFEALSSENAVEKLKEVKEKTKKKIEEIKKKVEE
B7: design_602_0a1f3d3d-7d26-454b-9b34-ebe8ef9bc7d4_990_dldesign_0_cycle1_af2pred (protein)
chain: MDKDGIAYSIKAKHIAEAALILGEKSTPEMAEVFKEVAELAKEAAEAALKDAETGKKLLKEVLKKAREAKKKAEEAKKA
B8: design_602_0a1f3d3d-7d26-454b-9b34-ebe8ef9bc7d4_204_dldesign_0_cycle1_af2pred (protein)
chain: SEEEKKKELLEKTEENKKYLEELRKKYEADPSYKVEAATAEAGVKAAEEAKGENFEEAAEKAQKAYNTFKRMEEAEEEAKKRA
B9: design_602_0a1f3d3d-7d26-454b-9b34-ebe8ef9bc7d4_1230_dldesign_0_cycle1_af2pred (protein)
chain: AEAEKKAKEAVKLAEKYYEKAKELAKEAEKDPKLKEAAKKIKKDAEEIKKALEKGIKEGNEVEAAQTSKSLYRAAEAEYKRAKK
B10: design_602_0a1f3d3d-7d26-454b-9b34-ebe8ef9bc7d4_194_dldesign_0_cycle1_af2pred (protein)
chain: AVEAAIEALEELAKKAPPELAEYLKRTAEAAKKAGEKVLRYAVRAAAYATIALEGSPEVAAEAIKKAKEQAEKAEKIAKE
B11: design_602_0a1f3d3d-7d26-454b-9b34-ebe8ef9bc7d4_268_dldesign_0_cycle1_af2pred (protein)
chain: VEEKAKKYIEEAKKKAKEMKELGKKNPAAKENYDAAAKVWETAAKEIEKDPSKAEEYEKKAKKTIAVLLDAANAEL
B12: design_602_0a1f3d3d-7d26-454b-9b34-ebe8ef9bc7d4_1205_dldesign_0_cycle1_af2pred (protein)
chain: LKERIEKLKEEGKKLEEEAEEMKDKDASAKLYQLAHAALAAAKRAEEALKAGNKEEAEKYLKIGEEAVKKGKEILKKGKA
B13: design_602_0a1f3d3d-7d26-454b-9b34-ebe8ef9bc7d4_1060_dldesign_0_cycle1_af2pred (protein)
chain: GEEKEKKVEEIEKKAKEEAKKYAEEIAKALKDPEKMKKIATEATDKLLEMAEEMVETDKKAGKKAAEMIREGLRIMKETYEKERKKA
B14: design_601_c3fd07b4-2f34-4ad8-bd4e-2749faf628eb_1497_dldesign_0_cycle1_af2pred (protein)
chain: SMEEEEQRRRAIEELKRLMELADKSPSEIAKATREAVAATPLYAERIRKVGTAMMFNPEEGKKLAEEAIKELE
B15: design_602_0a1f3d3d-7d26-454b-9b34-ebe8ef9bc7d4_299_dldesign_0_cycle1_af2pred (protein)
chain: EIGKIVDEALEKILELQAEAKKAGKEAAKEVDKVRKEMIKEAKKMAKEGKSAEEVKKFAEEKVEEAKKIAEEAKKK
B16: design_602_0a1f3d3d-7d26-454b-9b34-ebe8ef9bc7d4_487_dldesign_0_cycle1_af2pred (protein)
chain: EEEKRIEEAKKKAREAAEKAREYGKKIIKLGYDPKKAAELAQKAQEARAEAEALPEKAEEAAKKAKEAAEELEKLLKEAEA
B17: design_601_c3fd07b4-2f34-4ad8-bd4e-2749faf628eb_1955_dldesign_0_cycle1_af2pred (protein)
chain: MEQEKKDEELLKKVKELGKEATEKSLEDPEKAKEYRKKLIEEAKKAAAEASPEYAKKIAEEAQKAQEEITEAQVEGEKKKK
B18: design_602_0a1f3d3d-7d26-454b-9b34-ebe8ef9bc7d4_1202_dldesign_0_cycle1_af2pred (protein)
chain: DEVEKILKEALEKMEEYKKKALEEAAKKDPETSKKLTELIEKRFEKREKELKEEMKKNKNDPEKAKRIGFHAVARAEITYEQAKLA
B19: design_602_0a1f3d3d-7d26-454b-9b34-ebe8ef9bc7d4_766_dldesign_0_cycle1_af2pred (protein)
chain: GELEALAERAAELVLDPEKAEEGVALVVERLRALTDPAEIARLVQLVQQALAEAAAKNPEKAAQLRAAAKRVVEAAREIVAEKAAAA
B20: design_602_0a1f3d3d-7d26-454b-9b34-ebe8ef9bc7d4_149_dldesign_0_cycle1_af2pred (protein)
chain: VVEKALKEMEKYIEKAKEEAIKINPKAKEYIEKRAKRIREEAKKGAEEAKKLYKEDPEKGKEKAKEALKKTKGLAESLIEHAKFSAK
B21: design_602_0a1f3d3d-7d26-454b-9b34-ebe8ef9bc7d4_576_dldesign_0_cycle1_af2pred (protein)
chain: AEAEKQAALAEASQLLLEANSFAKWVSEYAKELGQEDIAKKAEEAGKEYTKKAKAYIKAGKAEEAKKEAEKLLEEAEKLYKEAKEKA
B22: design_602_0a1f3d3d-7d26-454b-9b34-ebe8ef9bc7d4_595_dldesign_0_cycle1_af2pred (protein)
chain: AAAVKAKMQAIAAAAKDAAKRAKEVAEKTGSTEAEADAVRAQHLSDAATINANGTQAQADAAQARLDVLKARAEKLEKEAKE
B23: design_601_c3fd07b4-2f34-4ad8-bd4e-2749faf628eb_2221_dldesign_0_cycle1_af2pred (protein)
chain: GAAEEAKKALKEAKERIEKVATPETKEFHEKLKEEMEKKVKELMAGDPVEGAKAAAKAAAAYAQEAYEASAEARAKEIIKK
B24: design_601_c3fd07b4-2f34-4ad8-bd4e-2749faf628eb_1863_dldesign_0_cycle1_af2pred (protein)
chain: SEYEKELAKAEAFVKEALKKSKEEFIAETKKLFEEGSPVYQSALMRALTKAAKEYKDDPEKQKKALDARDTIVD
B25: design_602_0a1f3d3d-7d26-454b-9b34-ebe8ef9bc7d4_1333_dldesign_0_cycle1_af2pred (protein)
chain: EKERKEKIAKILLESAKDAMKEAEKALKEGKAKKAMMLATLAVSSAKNAYDFGKEASKELAEEAKKALEEAKEMLKKVKKALE
B26: design_601_c3fd07b4-2f34-4ad8-bd4e-2749faf628eb_2299_dldesign_0_cycle1_af2pred (protein)
chain: MEAKEKAEKAIKRAKEIGEKLIKKVAFNPEAAEKVKKLTEEAIEAIKKDPEEGIKKGAEILQKAREYAAEVLAKN
B27: design_602_0a1f3d3d-7d26-454b-9b34-ebe8ef9bc7d4_881_dldesign_0_cycle1_af2pred (protein)
chain: EKEKAAKKIAELMDKAYDLISDGGEAEIKKGKELAKEAVKLGKEAGPELAKKAEKGLRALERLAEETEKALKK
B28: design_601_c3fd07b4-2f34-4ad8-bd4e-2749faf628eb_2200_dldesign_0_cycle1_af2pred (protein)
chain: SSEYSKKLAEDLKTFVKNIRDIAKESGDPAVVEQAKAVMAAFVTSEEAGVAAAKKLEAYTKETTNPALAAKAATAYDALKNIADG
B29: design_602_0a1f3d3d-7d26-454b-9b34-ebe8ef9bc7d4_533_dldesign_0_cycle1_af2pred (protein)
chain: SLKEELAEKAEEKAKKAVEALKAYAKADPSKAEEMAAAAKKVKEAAERGKKGNVQEAGSAEVLAESALSAAEKKLKEL
B30: design_601_c3fd07b4-2f34-4ad8-bd4e-2749faf628eb_1485_dldesign_0_cycle1_af2pred (protein)
chain: GYKERAKKEIEEAKKNLEKAKADPSTAVSLLTDAIAHANAAKSLAEKLEKTDPETGKELIEEAKEIREEAKKVLAERNAA
B31: design_602_0a1f3d3d-7d26-454b-9b34-ebe8ef9bc7d4_95_dldesign_0_cycle1_af2pred (protein)
chain: MEELAKKAEEVVEESGEALAKAPREKWPEISELRHESLRALREAGENPETREEHLKEGEKYLEEAKKLAEKGAKE
B32: design_602_0a1f3d3d-7d26-454b-9b34-ebe8ef9bc7d4_1317_dldesign_0_cycle1_af2pred (protein)
chain: MEEKKEEEARKVAHEAFRVAALAENVASAAEKKGDEEIAKKAKEARKTAEKAMELAREGNVKEARKLAKEARKVVEELRKKLEA
B33: design_602_0a1f3d3d-7d26-454b-9b34-ebe8ef9bc7d4_227_dldesign_0_cycle1_af2pred (protein)
chain: GAAAKAEAAKLAHESNEAKAEAVAHPEKAAEEAKKIKERLKELEKKAKEAPAEVAKYYAKAAKIAKKNLEEAKKVAEEAKA
B34: design_601_c3fd07b4-2f34-4ad8-bd4e-2749faf628eb_2331_dldesign_0_cycle1_af2pred (protein)
chain: HMEEEAYKAKVEKAKAAMKEAADKLVSDPEAAKKQITQIAKDTAKELIATGTPAGKAAAQDALAEATAAKTELDKKAK
B35: design_602_0a1f3d3d-7d26-454b-9b34-ebe8ef9bc7d4_19_dldesign_0_cycle1_af2pred (protein)
chain: MEEEEELKKKKEELLKLKKKLEEAYDIAAELAAKNPEYLDEVLEKYREGLRYLKLGGENPENYEEYYEKAKEKLKEIEEIAKKLK
B36: design_602_0a1f3d3d-7d26-454b-9b34-ebe8ef9bc7d4_127_dldesign_0_cycle1_af2pred (protein)
chain: AEEERRKALAKKRAERAKALAVEAKKEGNEEAAKYYEKAAELYAKAAEAPPEERGKLVDEAVEYYGEGELEKIKFK
B37: design_602_0a1f3d3d-7d26-454b-9b34-ebe8ef9bc7d4_348_dldesign_0_cycle1_af2pred (protein)
chain: IDVKATADKFLKATEEAAKKDAELGKKTAKKAIYTLDVLGEADPEYKEYTDKKKEEIKKTLAELTAKQKAKE
B38: design_602_0a1f3d3d-7d26-454b-9b34-ebe8ef9bc7d4_418_dldesign_0_cycle1_af2pred (protein)
chain: SEEAKKLAEEAKKEMGNIRLDAYDKASEVNVEEAKKIFEEAKEKIEKIAKETAELVPEYAEEILKGGEKAMKALERAAKDIEKAE

Molecular target: VTCN1, Q7Z7D3
Sequence (Q7Z7D3 whole entry): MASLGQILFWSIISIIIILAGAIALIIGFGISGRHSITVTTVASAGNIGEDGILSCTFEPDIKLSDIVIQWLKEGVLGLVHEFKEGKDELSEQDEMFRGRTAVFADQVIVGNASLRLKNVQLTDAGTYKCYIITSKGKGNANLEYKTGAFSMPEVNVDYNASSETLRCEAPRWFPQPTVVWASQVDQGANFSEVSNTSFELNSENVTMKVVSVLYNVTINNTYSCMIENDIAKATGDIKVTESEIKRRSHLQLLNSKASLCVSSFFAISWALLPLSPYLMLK

Binder	binding in a display sort
B1	not found
B2	not found
B3	not found
B4	not found
B5	not found
B6	not found
B7	not found
B8	not found
B9	not found
B10	not found
B11	not found
B12	not found
B13	not found
B14	binds (active)
B15	not found
B16	not found
B17	not found
B18	not found
B19	not found

Binder	binding in a display sort
B20	not found
B21	not found
B22	not found
B23	not found
B24	not found
B25	not found
B26	not found
B27	not found
B28	not found
B29	not found
B30	not found
B31	not found
B32	not found
B33	not found
B34	not found
B35	not found
B36	not found
B37	not found
B38	not found

From paper PMC13494018
